HSP90 refold inh: HSP90 inhibitors, primary screen, cell lysate, luminescence; Heat shock protein HSP 90 (rabbit reticulocyte lysate; luciferase refolding); inhibition, % at 5.6 µM; hit rate 0.91% among 290,000; Rabbit reticulocyte lysate, luciferase refolding luminescence, 3 h; AID 1789, 2009;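 active means inhibition above the screen-wide mean plus 3 SD, computed separately per campaign, cut at about 16% in these data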;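 further: 0% = DMSO wells and 100% = 60 µM geldanamycin wells; inhibitors lower the luminescence because luciferase stays unfolded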
TWEAK Fn14 block: inhibitors of TWEAK-Fn14 signaling, primary screen, luciferase reporter cells, uHTS. inhibition, % at 10 µM. TWEAK-stimulated Fn14 reporter cells, luciferase luminescence, 8 h. hit rate 2% among 360,000; in the data active means inhibition above about 50%
TROY NFkB inh: inhibitors of TROY-driven NF-kB signaling, primary screen, Q293 LMP1-TROYcd cells, NF-kB luciferase, uHTS; Q293 LMP1-TROYcd NF-kB luciferase reporter, 4 h; inhibition, % at 10 µM; hit rate 0.98% among 360,000; AID 1347056, 2019;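 active means compounds whose plate-normalised and pattern-corrected inhibition of the luciferase reporter signal at the single screening dose is 50% or more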
LGR2 antag: inhibitors of bursicon-induced LGR2 CRE-luciferase signal, primary screen, cell-based, HEK293, CRE-luciferase reporter, bursicon stimulation; inhibition, % at 9.99 µM; AID 720647, 2013; hit rate 0.35% among 380,000; bursicon-stimulated, 4 h;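 active means drop in luminescence signal, shown as inhibition above about 50% in the replicate tests, limit read from the data, passing the limit was not always enough; inconclusive means probably only some replicates passing the limit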;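 further: agonist challenge used bursicon conditioned medium at about half maximal strength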
HSP90 confirm: HSP90 inhibitors, confirmation, cell lysate, luminescence; shares compounds with HSP90 refold inh; rabbit reticulocyte lysate, luciferase refolding luminescence, 3 h; inhibition, % at 5.9 µM; hit rate 64% among 2,300; AID 1846, 2009; in the data active means inhibition above about 18%;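 further: 0% = vehicle wells and 100% = reference inhibitor wells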
luciferase ctr: firefly luciferase inhibitors, HSP90 counter-screen, confirmation, artefact control for HSP90 inhibitor project, biochemical, luminescence, triplicate. hit rate 48% among 2,300. inhibition, % at 5.9 µM. shares compounds with HSP90 refold inh. purified native firefly luciferase;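 active means inhibition above the mean inhibition of all tested sample wells plus 3 SD, cut at about 10% in these data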;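 further: 0% = DMSO with luciferase and 100% = wells lacking luciferase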
Target sequence (P08659 whole entry, looked up): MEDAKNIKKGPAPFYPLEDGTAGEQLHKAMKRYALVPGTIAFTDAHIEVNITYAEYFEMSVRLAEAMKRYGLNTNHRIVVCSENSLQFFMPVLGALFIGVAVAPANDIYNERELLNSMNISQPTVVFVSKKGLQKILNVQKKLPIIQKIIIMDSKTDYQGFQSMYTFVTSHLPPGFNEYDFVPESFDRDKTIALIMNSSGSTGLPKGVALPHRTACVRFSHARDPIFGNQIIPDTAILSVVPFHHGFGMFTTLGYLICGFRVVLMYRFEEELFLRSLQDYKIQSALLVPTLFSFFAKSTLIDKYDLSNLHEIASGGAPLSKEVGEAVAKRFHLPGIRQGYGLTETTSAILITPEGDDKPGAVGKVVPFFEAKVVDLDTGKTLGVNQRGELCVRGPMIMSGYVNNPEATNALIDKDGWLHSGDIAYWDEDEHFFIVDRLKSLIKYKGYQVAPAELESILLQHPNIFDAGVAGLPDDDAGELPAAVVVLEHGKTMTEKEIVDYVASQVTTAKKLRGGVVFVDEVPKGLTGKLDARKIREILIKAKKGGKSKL
Numbers without * were called inactive; ? = inconclusive; . = no result given. Hits are enriched below; roughly 2.2% of the tested compounds scored in any of these assays.

SMILES	HSP90 refold inh	TWEAK Fn14 block	TROY NFkB inh	LGR2 antag	HSP90 confirm	luciferase ctr
Cc1ccc(-c2csc(NC(=O)c3ccc(-c4ccccc4)cc3)n2)o1	37*	67*	49	.	36*	0
CC(=O)C1=C(C)OC(N)=C(C#N)C1c1cccc2ccccc12 (stereo unspecified)	-2	14	18	1	.	.
CCOC(=O)Cc1csc(NC(=S)NC(=O)c2ccc(C)cc2)n1	36*	68*	26	-6	40*	-14
Cc1cc(NC(=O)c2ccc3nccnc3c2)ccc1Br	.	21	-2	-47	.	.
O=c1c(Cl)c(N2CCCCC2)cnn1-c1nc2ccccc2[nH]1	65*	104*	82*	.	86*	80*
COc1ccc(-n2ncc3c(NC(C)C)ncnc32)cc1	17*	64*	27	.	43*	31*
CSc1ccc(/C=N/Nc2cccc(C(=O)O)c2)cc1	25*	-61	-28	.	86*	84*
CC(C)C#Cc1ccc2c(c1)O[C@@H](CN(C)C(=O)c1ccncc1)[C@@H](C)CN([C@@H](C)CO)S2(=O)=O	.	.	.	26	.	.
CCN1[C@@H]2c3ccc(C4=CCCC4)c(=O)n3C[C@@H]2[C@@H](CO)[C@@H]1C(=O)NCCc1ccccc1	.	.	.	-10	.	.
Cc1ccc(NC(=O)c2ccc3ncsc3c2)cc1S(=O)(=O)N(C)C	19*	.	.	-70	24*	20*
Cn1c(-c2ccccc2)c(C=O)c2ccccc21	0	8	-18	-32	.	.
O=C1CCCc2nc3c(cc21)C(O)Oc1c-3ccc2ccccc12 (stereo unspecified)	31*	30	6	-51	38*	-21
Clc1ccc(-n2ncc3c(NCCN4CCOCC4)ncnc32)cc1	44*	83*	67*	.	50*	42*
Cc1ccc(/C=C2/NC(=O)N(c3ccccc3)C2=O)o1	-3	8	25	.	.	.
CCCNC(=O)N1C[C@@H](C)[C@H](OC)CN(C)C(=O)c2cc(NC(=O)CCC)ccc2OC[C@H]1C	.	.	.	-9	.	.
Cc1cc2nc(-c3ccc(SCC(=O)Nc4ccc(S(=O)(=O)N5CCCC5)cc4)nc3)[nH]c2cc1C	-5	-29	-35	-57	.	.
COc1ccc2c3c(n(C)c2c1)[C@H](CO)N(Cc1ccccc1)CC31CCN(C(=O)c2ccccc2F)CC1	.	.	.	9	.	.
O=C1N/C(=N\S(=O)(=O)c2ccccc2)S/C1=C\c1cc([N+](=O)[O-])ccc1O	54*	2	-10	-2	-2	1
O=C(O)c1ccc(N=c2oc3cc(O)ccc3cc2C(=O)NCc2ccccc2)cc1	2	-3	1	-19	.	.
Cc1ccc(S(=O)(=O)Nc2ccc3c(c2)C(=O)N([C@@H](C)CO)C[C@H](C)[C@H](CN(C)C)OCCCC[C@@H](C)O3)cc1	.	.	.	6	.	.
CCNC(=O)C[C@@H]1CC[C@@H](NS(=O)(=O)c2ccc(C)cc2)[C@H](CO)O1	.	.	.	5	.	.
O=C(O)c1ccc2c3n(nc2c1)-c1ccc(Cl)cc1CO3	84*	.	.	-27	75*	27*
C[C@@H]1CCCCO[C@H](CN(C)Cc2ccncc2)[C@H](C)CN([C@@H](C)CO)C(=O)c2cc(NS(C)(=O)=O)ccc2O1	.	.	.	-17	.	.
C[C@H]1CN([C@@H](C)CO)C(=O)c2cccc(NS(=O)(=O)c3ccc(Cl)cc3)c2O[C@@H]1CN(C)Cc1ccc(Cl)c(Cl)c1	.	.	.	18	.	.
COCC(=O)Nc1ccc2c(c1)C(=O)N(C)[C@H]1CC[C@H](CC(=O)NCC3CC3)O[C@H]1CO2	.	.	.	-4	.	.
SMILES	HSP90 refold inh	TWEAK Fn14 block	TROY NFkB inh	LGR2 antag	HSP90 confirm	luciferase ctr
O=C(C[C@@H]1CC[C@H](NC(=O)C2CCOCC2)[C@H](CO)O1)NCc1ccncc1	.	.	.	-2	.	.
O=C(NCc1ccc2c(c1)OCO2)c1ccccc1	1	-6	-5	-16	.	.
Fc1ccc(-c2nnc(NC3=NCCCCC3)o2)cc1	73*	99*	77*	.	81*	76*
C=CCn1c(NC(=O)c2ccccc2Cl)c(C#N)c2nc3ccccc3nc21	49*	13	66*	.	12	0
CC(C)c1nnc(NC(=O)CCc2ccccc2)s1	5	-5	-26	-24	.	.
Cc1ccc(C(=O)Nc2ccc3nccnc3c2)cc1	26*	49	-18	32	33*	7
O=C(CN1C(=O)c2ccccc2S1(=O)=O)c1ccc2c(c1)OCCCO2	80*	102*	81*	93*	82*	-19
Cc1ccccc1-c1ccc([C@H]2[C@H]3CN(C(=O)Nc4cccc(F)c4)CC(=O)N3[C@H]2CO)cc1	.	.	.	-22	.	.
O=C(OCC(=O)N1CCc2ccccc21)c1ccccc1F	-1	-19	-20	-123	.	.
O=C(NCC(c1cccs1)N1CCOCC1)c1cccc([N+](=O)[O-])c1 (stereo unspecified)	67*	6	3	16	-7	-6
Cc1ccc(O)c(C(=O)c2cnn(-c3ccccc3)c2)c1	-2	18	-14	.	.	.
Cc1cccc2sc(NNC(=O)c3cc(=O)c4ccccc4o3)nc12	-5	14	-16	-54	.	.
CCOc1ccccc1Nc1nc(-c2sc(NC(=O)c3ccc([N+](=O)[O-])cc3)nc2C)cs1	79*	.	.	.	20*	-4
COc1ccc(S(=O)(=O)N2CC[C@@H]3[C@@H](CO)Nc4ccc(-c5ccccc5F)cc4[C@@H]32)cc1	.	.	.	12	.	.
C[C@@H]1CCCCO[C@@H](CN(C)C(=O)Nc2cccc3ccccc23)[C@H](C)CN([C@H](C)CO)C(=O)c2cc(NC(=O)Nc3ccc4c(c3)OCO4)ccc2O1	.	.	.	33	.	.
O=C1CC(c2ccc3c(c2)OCCO3)Oc2ccc([N+](=O)[O-])cc21 (stereo unspecified)	55*	98*	85*	-31	66*	64*
NC1=NS(=O)(=O)NC1c1cccc(Cl)c1 (stereo unspecified)	22*	82*	1	-3	-3	-6
C/C(=N\Nc1ccc(C(=O)O)cc1)c1ccc(-n2ccnc2)cc1	18*	30	-33	-12	15	-8
Cc1ccc(OCc2ccc(C(=O)O)o2)cc1C	70*	0	-72	-113	71*	5
Nc1ccc2nn(-c3ccccc3)nc2c1	-2	30	-8	-59	.	.
Cc1c(C(=O)O)cccc1-c1ccc(/C=C2/NC(=O)N(c3ccccc3)C2=O)o1	33*	-11	-21	-51	28*	-20
COc1ccc(N2CCN(C(=O)COCc3cc(-c4ccc5c(c4)OCO5)on3)CC2)cc1	-1	9	-20	18	.	.
CCOc1ccc(C(=O)OCC(=O)NCc2ccco2)cc1OCC	31*	-1	-16	.	-2	-7
O=C(O)c1ccc(NS(=O)(=O)c2ccc3c(c2)C(=O)c2ccccc2C3=O)cc1	28*	8	-5	7	2	-7

Screening results as filed in PubChem BioAssay.
